# ChEMBL document CHEMBL3988442, “University of Dundee, Small-Polar-MMV Screening Library” (2021)
# The campaign covered roughly 48,000 compounds. About 13,000 (27%) showed an effect of 50% or more. The list shows a part of the results.
# Tested on: Wolbachia pipientis
# Test: Anti-Wolbachia Cell-Based Screen
# Assay type: functional
# Parameters: scale not given: in the data most compounds retested in dose-response had high values
# Details: 5 µM
row,SMILES,Percent Effect
1,COc1cc(CN2CCCC[C@]3(C)NC(=O)CC[C@H]23)ccc1F,73.04%
2,COc1cc(C(=O)NCCCc2ccccc2)on1,-0.8212%
3,CSc1nnc(C2CCN(C(=O)N3CCOCC3)CC2)n1C(C)C,91.83%
4,O=C(c1cnc(NCCC2CCCO2)c(Cl)c1)N1CCCCC1 (stereo unspecified),-6.452%
5,O=C(O)c1ccccc1C1CCN(C2CCN(c3ccccc3)CC2)C1 (stereo unspecified),1.292%
6,COCC(=O)N1CCC(Cc2nccnc2-c2c(C)n[nH]c2C)C1 (stereo unspecified),109.3%
7,Cc1ccc(C2CN(C(=O)c3c(C)cc(C)[nH]c3=O)CCO2)c(C)c1 (stereo unspecified),7.803%
8,CN(Cc1ccco1)[C@@H]1CN(C(=O)c2ccnnc2)C[C@@H]2CCCO[C@@H]21.O=C(O)C(F)(F)F,1.243%
9,CCN(C)C(=O)c1cc(-c2cn(C(C)C)cn2)n2ccccc12,4.681%
10,O=C(O)C(F)(F)F.O=C([C@H]1CCCO1)N1CCOC2(CCCN(c3ncccc3F)C2)C1 (stereo partly specified),94.35%
11,Cc1cnn(CC2CN(c3ncnc4ccsc34)CCO2)c1 (stereo unspecified),-19.26%
12,Cc1cccc(O[C@H]2COCCN(C3CCOCC3)C2)n1,-0.8542%
13,CCn1ccnc1CN1CCCN(C(=O)c2ccc(C#N)cc2)CC1,-7.951%
14,O=C(C[S+]([O-])Cc1csc(C2CCCC2)n1)NC1CCCC1 (stereo unspecified),-2.557%
15,CC(=O)N1CCCC1c1cc(N2CCN(CC3CC3)CC2)cc(C)n1 (stereo unspecified),101%
16,CC(C)CN(Cc1ccccn1)Cc1ccccc1C(=O)O,-7.566%
17,Cc1ccn(C)c(=O)c1NC(=O)N(C)Cc1cccc(OC(C)C)c1,2.513%
18,O=C(O)C(F)(F)F.O=C([C@H]1C[C@@H]2CCN(c3cccc(F)c3)C[C@H]2O1)N1CCCC1,111.1%
19,CCC(=O)N(CCN(C)C)Cc1ccc(F)c(F)c1,182.8%
20,O=C(C1CC1)N1CCC[C@]2(C[C@@H](OCc3ccncc3)CO2)C1.O=C(O)C(F)(F)F,6.09%
21,CC(=O)N1CCC(C)(c2nc(C)no2)CC1,134.3%
22,CN(CCCc1nccn1C)C(=O)C1COc2ccccc2C1 (stereo unspecified),-14.96%

row,SMILES,Percent Effect
1,COCC(=O)N1Cc2nccn2CC(CN(C)Cc2cccnc2)C1 (stereo unspecified),3.316%
2,O=C(Nc1cc(C(F)(F)F)c[nH]c1=O)N1CCCSCC1,-10.12%
3,N#Cc1ccc(OC2CCN(C(=O)c3ccccc3Cl)CC2)nc1,-3.988%
4,Cn1nccc1CNC(=O)CCn1nc(C(F)(F)F)c(Cl)c1C1CC1,93.44%
5,CC(C)Oc1cc(N2CC[C@@H](N3CCOCC3)[C@H](O)C2)nc(N)n1,-17.76%
6,CCOCc1nc2c(c(N(C)Cc3snnc3C)n1)CCNCC2,2.794%
7,O=C1CC(c2cccnc2)C2(CCN(C(=O)N3CCOCC3)CC2)N1 (stereo unspecified),18.29%
8,Cl.c1cnc2c(c1)cc([C@H]1CCCO1)n2CCN1CCCC1,88.22%
9,CCc1nc(C2CCCN(C(=O)c3ccc(Cl)cc3)C2)no1 (stereo unspecified),149.4%
10,Cc1nn(-c2ccccc2Cl)c(C)c1CCC(=O)NCCS(C)(=O)=O,98.33%
11,COCCN1CCCC(c2ccnc3c(C(N)=O)cnn23)C1 (stereo unspecified),97.31%
12,CC1CCN(S(=O)(=O)NCc2ccccc2Cn2cncn2)CC1,5.954%
13,Cc1ccc(OC2(C(=O)O)CCN(C/C=C/c3ccco3)CC2)cn1,1.431%
14,CCS(=O)(=O)NCCNCc1cc(F)ccc1Br,5.201%
15,COCc1nc2n(n1)CCCC2Nc1nc(C)ns1 (stereo unspecified),-20.01%
16,Cn1ccnc1SCc1nc(C(C)(C)NC(=O)OC(C)(C)C)no1,4.931%
17,CCc1nnc(CNC(=O)CCCN2CCCCC2)s1,-1.719%
18,CN1CCC(Cc2noc(-c3cn(Cc4ccc(F)cc4)nn3)n2)CC1,-9.878%
19,O=C(N[C@@H]1CN(c2ncccn2)[C@@H]2CCCO[C@@H]21)c1cscn1,-1.481%
20,Cc1cnn(C2CCCN(C(=O)CCCn3ccnc3C)C2)c1 (stereo unspecified),111.3%
21,Cc1cc(C(=O)N2C[C@H]3CC[C@@H]2CN(Cc2ccccn2)C3)nc(C)n1,-8.906%
22,CN1CCCC[C@@H]2[C@H]1[C@@H](c1ccccc1)CCN2C(=O)c1ccncc1,88.59%

row,SMILES,Percent Effect
1,CN(Cc1nnc2n1CCC2)S(=O)(=O)c1ccc(Br)cc1Cl,10.86%
2,CNC(=O)[C@@]12CCO[C@@H]1CCN(Cc1cccc(C)c1)C2.O=C(O)C(F)(F)F,5.352%
3,CC(C(=O)NCCc1cccs1)N1CCC(n2ccnc2)CC1 (stereo unspecified),14.05%
4,CCc1nc(CN2CCCC(NCc3nc4cccnc4[nH]3)C2)no1 (stereo unspecified),-2.824%
5,Cc1ccc(S(=O)(=O)N2CCc3nc(C4CCNCC4)ncc3C2)cc1.Cl,-12.78%
6,CN(C)c1ncc(CNC2CC(=O)N(CCc3cccc(Cl)c3)C2)s1 (stereo unspecified),116.6%
7,Cc1nc(CN2CCC3(CCN(c4ncc(F)cn4)C3)C2=O)cs1.O=C(O)C(F)(F)F (stereo unspecified),-4.043%
8,CC(=O)N1CCN(CC(=O)N2CCN(c3cccc(C)c3)CC2)CC1,-12.32%
9,Cc1ccc2c(c1)N(C(=O)C1CCCOC1)CCC2 (stereo unspecified),0.6184%
10,Cc1ccc(N2CCc3ncnc(N(C)C)c3CC2)nn1,103.7%
11,Cc1c[nH]nc1C1CCCN(C(=O)c2c(C)noc2C)C1 (stereo unspecified),107%
12,COc1ccc(-c2ccoc2)cc1CNC1CCCC1,10.39%
13,Cc1cc(C)n(CCCN(C)C(=O)C2COc3ccccc3C2)n1 (stereo unspecified),-47.38%
14,COc1ccc([C@@H]2C[C@H](NC(C)=O)C[C@H](Cc3ccccc3)O2)cn1,-17%
15,Cl.Oc1cc(C2CCNCC2)nc(-c2ccsc2)n1,186.4%
16,O=C1CCCN1Cc1noc(-c2ccc(Cl)cc2)n1,123.5%
17,Cc1ccc2c(c1)SCC(=O)N2CC(=O)N1CCCC1c1nccs1 (stereo unspecified),15.48%
18,CNC(=O)C1CCN(C(=O)c2ccn(-c3ccc(F)cc3)n2)CC1,-2.487%
19,COc1cc(CNC(=O)N2CCCC2c2cc(C)no2)ccn1 (stereo unspecified),-13.9%
20,Cc1nnc([C@@]23CCO[C@@H]2CCN(Cc2cccc4ccccc24)C3)o1,98.73%
21,N#Cc1cccc(OCCN2CCC(C(=O)N3CCOCC3)CC2)c1,-12.33%
22,CCN1CCCC(O)(CNCc2ccccc2F)C1 (stereo unspecified),5.055%

row,SMILES,Percent Effect
1,CCCc1nnc(NCCc2noc(C3CCC3)n2)o1,108%
2,COC(=O)CC1CN(Cc2c(Cl)ccc3cccnc23)CCO1 (stereo unspecified),-2.588%
3,N#Cc1ccc(CN2CCc3sccc3C2)c(F)c1,2.911%
4,O=C(O)C(F)(F)F.O=C(O)C(F)(F)F.O=C(c1ccncc1)N1CC[C@@H]2[C@@H](CC1)OCCN2c1cccnc1,-4.707%
5,CCn1c(N)nc2cc(C(=O)N3Cc4ccccc4C3)cnc21,-3.386%
6,CC(NC(=O)COc1cccc[n+]1[O-])C1CC1 (stereo unspecified),-6.842%
7,Cc1nnc(N2CCCC(CS(N)(=O)=O)C2)c(C#N)c1C (stereo unspecified),-0.6364%
8,CN(Cc1ccco1)C[C@H]1OC[C@@H]2CCN(Cc3nccs3)C[C@@H]21,-15.41%
9,COC1CCCN(C(=O)NCc2ccc(C(=O)N(C)C(C)C)cc2)C1 (stereo unspecified),-8.588%
10,Cc1cc(C(=O)N2CCn3nc(C(=O)NC4CC4)cc3C2)nc(C)n1,5.79%
11,Cc1ccc(C(=O)N2CCOC(c3ncc(CN(C)C)[nH]3)C2)cc1F (stereo unspecified),86.38%
12,Cc1ccc(CNC(=O)N2CCCC(NS(C)(=O)=O)C2)cc1 (stereo unspecified),112.9%
13,CCC(=O)N1CCC2(C=C(C(=O)N3CCCC3)c3ccccc32)CC1,109%
14,CCN(CC)CC1CN(Cc2cccc(C#N)c2)Cc2nccn2C1.O=C(O)C(F)(F)F.O=C(O)C(F)(F)F (stereo unspecified),268.5%
15,CSC1=Nc2c(cnn2-c2ccc(Cl)cc2)C2=NCCCN12,101%
16,O=C(CCc1cccnc1)N1CCCC(n2cncn2)C1 (stereo unspecified),-7.114%
17,COc1ccc(-n2c(CO)nc3ccccc32)cc1CO,-2.808%
18,CS(=O)(=O)NC[C@]12COC[C@H]1CN(CCc1ccccc1)C2.O=C(O)C(F)(F)F,1.225%
19,Cn1cnnc1S(=O)(=O)Cc1cc(Cl)c2c(c1)OCO2,-6.914%
20,CC(C)Cc1nc(CN(C)CCOc2ccccc2F)no1,2.804%
21,CCc1[nH]ncc1C(=O)N1CCCN(Cc2cnn(C)c2)CC1,-4.439%
22,CC(C)c1ccc(OCCC(=O)N(C)CC(=O)N(C)C)cc1,-12.7%

row,SMILES,Percent Effect
1,CCn1cc(CN2CCCN(C(=O)c3ccccc3C)CC2)cn1,154.9%
2,Cn1ccnc1CN1CCN(Cc2ccncc2)[C@@H]2CS(=O)(=O)C[C@@H]21,120.1%
3,Cc1ccc(OCC(=O)NCC(C)C)nc1,0.1298%
4,COc1ccc(-c2cc(CC3(NCc4ccc(C)o4)COC3)no2)cc1,0%
5,O=C(Nc1cnn(Cc2ccc(Cl)cc2)c1)N[C@@H]1C=C[C@H](CO)C1,-9.454%
6,CN(c1ccncn1)C1CC2(CCN(C(=O)CCc3cccs3)C2)C1 (stereo unspecified),-6.442%
7,CN(C)c1ncccc1CNC(=O)c1csc(Br)c1,-2.901%
8,O=C(O)C(F)(F)F.O=C(O)C(F)(F)F.c1cncc(COCc2nnc3n2CCN(Cc2cccs2)C3)c1,-10.65%
9,COc1ccc(Cl)cc1C(=O)NCC1CCN(C(=O)c2ccoc2)CC1,-13.86%
10,O=C(NCCn1cccc1)c1c(O)cc(F)cc1F,114.7%
11,COC(=O)c1ccc(CNC(=O)Nc2ccc(=O)n(C)c2)cc1,12.29%
12,CN(CC1(O)CCCN(CCC2CCCCC2)C1=O)C1CCOCC1 (stereo unspecified),-1.971%
13,Cc1ccc2c(c1)SCC(=O)N2CC(=O)N1CCC[C@H]1c1nc(C)no1,9.485%
14,CNS(=O)(=O)c1ccc(CN2CCCC2c2ccc(F)cc2)cc1 (stereo unspecified),-2.722%
15,COc1ccc(CCCC(=O)N2CCCC(n3cccn3)C2)cc1 (stereo unspecified),8.149%
16,NC(=O)C1CCCN1Cc1ccccc1NC(=O)Cc1cccs1 (stereo unspecified),-13.98%
17,CC(C)N(C(=O)N1CCn2cncc2C1)C(C)C,10.83%
18,C=C(C)COc1cccc(CNCc2nc3ccccc3c(=O)[nH]2)c1,-21.19%
